# Measured values published in PubChem BioAssay (EPA / NIEHS).
# Where “and” joins values, the source holds several entries; their conditions need not be identical. Equal entries are not always repeated. Records with an inconclusive call do not appear. Calls of active or inactive are those of the source. The calls were made as follows: active = hit-call score of the fitted dose curve at least 0.9, where 1 is the maximum; inconclusive = response in the unintended direction; inactive = score below 0.9.
# Key:
# [1] = TOX21_p53_BLA_p2_viability: Viability Assessment in the Tox21 HCT-116 p53 Agonism Beta-lactamase Assay, Phase 2 (AID 2283591);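 also: compound exposure lasted 16 h at 37 °C; actives lower the ATP signal meaning cytotoxicity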
# Outline: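 Cytotoxicity readout: CellTiter-Glo ATP luminescence, 30 min at room temperature, after the beta-lactamase read. Cells were HCT116 exposed 16 h at 37C to compounds pin-transferred at 217-fold dilution from DMSO stocks.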
# [2] = target: Cellular tumor antigen p53 (Homo sapiens) (UniProt P04637); test: TOX21_p53_BLA_p2_ratio: Tox21 HCT-116 p53 Agonism Beta-lactamase Assay, Ratio, Phase 2 (AID 2283592)
# Chain of Cellular tumor antigen p53 (Homo sapiens) (P04637 whole entry, looked up): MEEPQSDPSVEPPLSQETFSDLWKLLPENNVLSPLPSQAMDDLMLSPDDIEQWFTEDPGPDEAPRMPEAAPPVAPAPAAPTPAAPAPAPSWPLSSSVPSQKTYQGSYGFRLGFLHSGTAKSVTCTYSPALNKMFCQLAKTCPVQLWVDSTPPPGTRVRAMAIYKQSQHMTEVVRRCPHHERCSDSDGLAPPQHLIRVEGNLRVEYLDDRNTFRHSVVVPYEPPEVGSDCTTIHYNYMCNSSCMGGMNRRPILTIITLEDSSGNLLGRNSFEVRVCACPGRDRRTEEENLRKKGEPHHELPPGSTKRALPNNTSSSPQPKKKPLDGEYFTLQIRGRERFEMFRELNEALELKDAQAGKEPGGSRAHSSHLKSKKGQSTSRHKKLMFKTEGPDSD
# Outline: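 Cleaved-to-uncleaved substrate ratio (460 vs 530 nm) measured in HCT116 cells with an inducible beta-lactamase reporter linked to p53 activity. Compounds incubated 16 h at 37C before 2 h room-temperature CCF4-AM loading.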
# [3] = TOX21_p53_BLA_p3_viability: Viability Assessment in the Tox21 HCT-116 p53 Agonism Beta-lactamase Assay, Phase 3 (AID 2283593);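 also: cells exposed to compound for 16 h before reading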
# Outline: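 Cellular ATP was quantified by CellTiter-Glo luminescence, read after 30 min at room temperature. Beforehand, HCT116 cells (4000/well) received compound 5 h post-seeding, 217-fold diluted from DMSO, then incubated 16 h at 37C.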
# [4] = target: Cellular tumor antigen p53 (Homo sapiens) (UniProt P04637); test: TOX21_p53_BLA_p3_ratio: Tox21 HCT-116 p53 Agonism Beta-lactamase Assay, Ratio, Phase 3 (AID 2283596)
# Outline: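 Cells were seeded at 4000/well, rested 5 h at 37C, then dosed with DMSO compound solutions (217-fold dilution) for 16 h. CCF4-AM substrate was loaded for 2 h at room temperature, and the 460/530 nm emission ratio was fitted for gain of signal versus DMSO.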
# [5] = TOX21_p53_BLA_p4_viability: Viability Assessment in the Tox21 HCT-116 p53 Agonism Beta-lactamase Assay, Phase 4 (AID 2283597);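 also: hits lower the luminescence signal meaning cytotoxicity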
# Outline: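 Viability is taken as cellular ATP: after 16 h compound exposure of HCT116 cells and a 2 h room-temperature CCF4-AM substrate step, CellTiter-Glo reagent is added and luminescence is measured 30 min later.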
# [6] = target: Cellular tumor antigen p53 (Homo sapiens) (UniProt P04637); test: TOX21_p53_BLA_p5_ratio: Tox21 HCT-116 p53 Agonism Beta-lactamase Assay, Ratio, Phase 5 (AID 2283599)
# Outline: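 Beta-lactamase reporter ratio (blue 460 nm over green 530 nm, 405 nm excitation) after 2 h CCF4-AM loading, in HCT-116 cells exposed 16 h at 37 C to compounds pinned at 217-fold dilution. Increases relative to DMSO baseline scored.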
# [7] = TOX21_p53_BLA_p5_viability: Viability Assessment in the Tox21 HCT-116 p53 Agonism Beta-lactamase Assay, Phase 5 (AID 2283600)
# Outline: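 Viability is taken from cellular ATP content, measured by luciferase luminescence in the same wells after the beta-lactamase ratio read. Cells are seeded at 4000 per well and exposed to DMSO-dissolved compounds, diluted 217-fold, for 16 h.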
# [8] = target: Cellular tumor antigen p53 (Homo sapiens) (UniProt P04637); test: TOX21_p53_BLA_p4_ratio: Tox21 HCT-116 p53 Agonism Beta-lactamase Assay, Ratio, Phase 4 (AID 2283601)
# Outline: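 Signal is the blue/green (460nm/530nm) ratio of cleaved versus uncleaved CCF4-AM substrate, read after 2 h substrate loading. Cells were HCT116 carrying the p53-responsive beta-lactamase reporter, dosed 16 h at 37C, 5% CO2; CellTiter-Glo measured in parallel.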
SMILES,outcome [1],outcome [2],outcome [3],AC50 [4],outcome [5],outcome [6],outcome [7],outcome [8],AC50 [1],AC50 [2],AC50 [3],AC50 [5],AC50 [6],AC50 [7],AC50 [8],outcome [4]
c1ccc2c(c1)[nH]c1cnccc12,inactive,inactive,inactive,46.1 µM (active),inactive,inactive,inactive,inactive,–,–,–,–,–,–,–,–
C[C@H]1CC[C@]2(NC1)O[C@H]1C[C@H]3[C@@H]4CC[C@H]5C[C@@H](O[C@@H]6O[C@H](CO)[C@H](O[C@@H]7O[C@H](CO)[C@@H](O)[C@H](O[C@@H]8OC[C@@H](O)[C@H](O)[C@H]8O)[C@H]7O[C@@H]7O[C@H](CO)[C@@H](O)[C@H](O)[C@H]7O)[C@H](O)[C@H]6O)CC[C@]5(C)[C@H]4CC[C@]3(C)[C@H]1[C@@H]2C,–,–,–,29.4 µM (active),–,–,–,–,4.84 µM (active),31.4 µM (active),5.23 µM (active),4.05 µM (active),30.3 µM (active),6.08 µM (active),24 µM (active),–
CC(=O)O[C@H]1C[C@H](O[C@H]2[C@@H](O)C[C@H](O[C@H]3[C@@H](O)C[C@H](O[C@H]4CC[C@@]5(C)[C@H](CC[C@@H]6[C@@H]5C[C@@H](O)[C@]5(C)[C@@H](C7=CC(=O)OC7)CC[C@]65O)C4)O[C@@H]3C)O[C@@H]2C)O[C@H](C)[C@H]1O[C@@H]1O[C@H](CO)[C@@H](O)[C@H](O)[C@H]1O,–,inactive,–,–,–,inactive,–,inactive,0.109 µM (active),–,0.0857 µM (active),0.121 µM (active),–,0.0758 µM (active),–,inactive
CNC(=O)Oc1ccccc1C(=O)Nc1ccccc1,inactive,inactive,inactive,–,inactive,inactive,inactive,inactive,–,–,–,–,–,–,–,inactive
Oc1c(Br)c(Br)c(Br)c(Br)c1Br,inactive,–,inactive,0.886 µM (active),inactive,inactive,inactive,inactive,–,1.56 µM (active),–,–,–,–,–,–
Oc1ccc(C(=C(Cl)Cl)c2ccc(O)cc2)cc1,inactive,–,inactive,–,–,inactive,inactive,–,–,41.2 µM (active),–,77.7 µM (active),–,–,72.4 µM (active),inactive
CN1C[C@@H](NS(=O)(=O)N(C)C)C[C@@H]2c3cccc4c3c(cn4C)C[C@H]21,inactive,inactive,inactive,–,inactive,inactive,inactive,inactive,–,–,–,–,–,–,–,inactive
CCCCCCCCCCCC[N+](C)(C)CCOc1ccccc1,–,–,–,84.4 µM (active) and 43.8 µM (active),–,–,–,–,28.1 µM (active) and 30.3 µM (active),33.3 µM (active) and 40.8 µM (active),53 µM (active) and 22.3 µM (active),37.5 µM (active) and 16.3 µM (active),85.4 µM (active) and 44.8 µM (active),54.3 µM (active) and 33.6 µM (active),36.1 µM (active),–
Oc1ccc(Cl)c(Cl)c1,inactive,inactive,inactive,–,inactive,inactive,inactive,inactive,–,–,–,–,–,–,–,inactive
O=Cc1ccccc1,inactive,inactive,inactive,–,inactive,inactive,inactive,inactive,–,–,–,–,–,–,–,inactive
COC(COC(N)=O)C1=C(N2CC2)C(=O)C(C)=C(N2CC2)C1=O (centres undefined),inactive,–,–,0.121 µM (active),inactive,–,–,–,–,6.58 µM (active),18.2 µM (active),–,0.219 µM (active),36.3 µM (active),17.2 µM (active),–
[Cl][Hg][c]1ccccc1,–,–,–,8.93 µM (active),–,–,–,–,0.576 µM (active),0.553 µM (active),2.88 µM (active),0.624 µM (active),10.9 µM (active),2.95 µM (active),0.672 µM (active),–
CN(C)S(=O)(=O)N(SC(F)(Cl)Cl)c1ccccc1,–,–,inactive,–,–,–,–,–,87.1 µM (active),26.3 µM (active),–,86.8 µM (active),32.3 µM (active),86.8 µM (active),48.6 µM (active),inactive
CCCC(=O)OC(C(Cl)(Cl)Cl)P(=O)(OC)OC (centres undefined),inactive,inactive,inactive,–,inactive,inactive,inactive,inactive,–,–,–,–,–,–,–,inactive
O=C(O)/C=C\C(=O)O,inactive,inactive,inactive,–,inactive,inactive,inactive,inactive,–,–,–,–,–,–,–,inactive
CC(O)C(=O)[O][Hg][c]1ccccc1 (centres undefined),–,–,–,2.21 µM (active),–,–,–,–,2.69 µM (active),9.88 µM (active),0.648 µM (active),3.87 µM (active),2.92 µM (active),1.59 µM (active),5.92 µM (active),–
Oc1cc(Cl)c(Cl)c(Cl)c1Cl,inactive,–,–,6.58 µM (active),inactive,–,inactive,–,–,5.97 µM (active),22.3 µM (active),–,7.24 µM (active),–,7.69 µM (active),–
CN(C)c1ccc(N)cc1,inactive,–,inactive,–,inactive,inactive,inactive,inactive,–,72 µM (active),–,–,–,–,–,inactive
CC(C)CON=O,inactive,inactive,inactive,–,inactive,inactive,inactive,inactive,–,–,–,–,–,–,–,inactive
COc1ccc(Cc2nccc3cc(OC)c(OC)cc23)cc1OC,inactive,inactive,inactive,–,inactive,inactive,inactive,inactive,–,–,–,–,–,–,–,inactive
Oc1ccc(Cl)c(Cl)c1Cl,inactive,inactive,inactive,–,inactive,inactive,inactive,inactive,–,–,–,–,–,–,–,inactive
C#C[C@]1(OC(=O)CCCCCC)CC[C@H]2[C@@H]3CCC4=CC(=O)CC[C@@H]4[C@H]3CC[C@@]21C,–,inactive,–,–,inactive,inactive,inactive,inactive,8.02 µM (active),–,23 µM (active),–,–,–,–,inactive
CCCC(Cn1cncn1)c1ccc(Cl)cc1Cl (centres undefined),inactive,–,inactive,85.7 µM (active),inactive,inactive,inactive,–,–,75.6 µM (active),–,–,–,–,75.2 µM (active),–
